Test results from PubChem BioAssay (NCATS).
Records with an inconclusive call do not appear. A call without a number means that no potency is given here. The source made the active and inactive calls. Calls follow the shape of the dose curve; as a rule, active = well fitted inhibition curve with a large enough effect; inconclusive = small, poorly fitted or top-dose-only effect; inactive = no such curve, though single readings can be large or run the other way.

biological target: Cytochrome P450 3A7 (Homo sapiens) (UniProt P24462); assay: Cytochrome P450 family 3 subfamily A member 7 (CYP3A7) small molecule antagonists: luciferase biochemical qHTS assay (AID 1963596); conditions: P450-Glo CYP3A7 enzyme luminescence, 1 h; series mostly up to 57.4 µM; also: nearly all actives have a fitted effect of over 40% in size
Method in brief: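 Biochemical CYP3A7 activity measured with P450-Glo system: luciferin formed from proluciferin substrate in NADPH-driven reaction (1 h, room temperature) after 10 min compound preincubation. Signal in relative luminescence units.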

Sequence of Cytochrome P450 3A7 (Homo sapiens) (P24462 whole entry, looked up): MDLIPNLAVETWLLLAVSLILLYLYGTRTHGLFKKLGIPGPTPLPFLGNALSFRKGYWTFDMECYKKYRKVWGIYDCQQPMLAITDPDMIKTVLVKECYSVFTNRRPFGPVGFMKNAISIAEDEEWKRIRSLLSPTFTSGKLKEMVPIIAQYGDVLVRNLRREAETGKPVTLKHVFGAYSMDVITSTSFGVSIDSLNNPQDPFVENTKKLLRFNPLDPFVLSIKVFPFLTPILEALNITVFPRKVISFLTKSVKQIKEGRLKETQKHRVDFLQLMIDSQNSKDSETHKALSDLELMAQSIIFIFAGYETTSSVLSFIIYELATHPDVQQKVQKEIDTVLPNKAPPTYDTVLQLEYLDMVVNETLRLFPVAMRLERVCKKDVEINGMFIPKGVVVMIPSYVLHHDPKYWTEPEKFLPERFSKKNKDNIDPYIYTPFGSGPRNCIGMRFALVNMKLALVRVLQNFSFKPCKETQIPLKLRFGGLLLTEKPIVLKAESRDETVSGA

SMILES | Potency
CC(C)(C)NS(=O)(=O)c1cncc(-c2cc(F)c3nc(N)nn3c2)c1 | inactive
Cc1ccc(Nc2nc3nonc3nc2Nc2cccc(C(F)(F)F)c2)cc1Cl | inactive
CC(C)c1ccc(-n2ncc3c(=O)n(CC(=O)Nc4cc(F)ccc4Cl)cnc32)cc1 | inactive
CC(=O)O[C@@H]1C(=O)O[C@@H]2[C@H]1OC(=O)[C@@H]2OC(C)=O | inactive
Nc1nc(-n2cc(C(=O)O)c(=O)c3cc(F)c(N4CC(O)C4)c(Cl)c32)c(F)cc1F | inactive
Nc1c(CC(=O)O)cccc1C(=O)c1ccccc1 | inactive
Cc1ccc(S(=O)(=O)N[C@@H]2CCCC[C@H]2O)cc1 | inactive
C[C@H](NCCc1ccc(O)cc1)[C@H](O)c1ccc(O)cc1 | inactive
N=C(N)n1cccn1 | inactive
O=C(Nc1ccccc1C(=O)Nc1ccc(CCO)cc1)c1ccc([N+](=O)[O-])cc1 | inactive
CCCC(CCC)C(N)=O | inactive
COc1ccc(OC)c(-c2ccc(NC(=O)c3ccncc3F)cc2)c1 | inactive
CCC(CC)Nc1nc(C)c(-c2ccc(OC(F)(F)F)cc2OC)nc1OC | inactive
CCOc1cc(C(=O)Nc2ccc(-c3nc4ncccc4o3)cc2C)cc(OCC)c1OCC | inactive
O=C(O)c1ccccc1NC(=O)N1CCC(c2ccccc2C(F)(F)F)CC1 | inactive
CCc1ccc(OCCn2c(C3CC(=O)N(Cc4ccc(F)cc4)C3)nc3ccccc32)cc1 (stereo not given) | inactive
COc1ccc(NC(=O)c2ccc(C(=N)N(C)C)cc2)c(C(=O)Nc2ccc(Cl)cn2)c1 | inactive
N#Cc1cc(C2=Nc3ccc(Br)cc3NC(=O)C2)ccn1 | inactive
O=c1[nH]ccc2cc(OC3CCNCC3)ccc12 | inactive
O=C(OC(C(F)(F)F)C(F)(F)F)N1CCN(Cc2cccc(Oc3ccccc3)c2)CC1 | inactive

SMILES | Potency
O=[N+]([O-])c1cn2c(n1)OC[C@@H](OCc1ccc(-c3ccc(OC(F)(F)F)cc3)nc1)C2 | inactive
C=CC1=C(C(=O)O)N2C(=O)[C@@H](NC(=O)/C(=N\OCC(=O)O)c3csc(N)n3)[C@H]2SC1 | inactive
CCn1nnnc1NCc1ccc(C(C)C)cc1 | inactive
Cc1ccc(CNC(=O)C2CCN(S(=O)(=O)c3c(C)noc3/C=C/c3ccccc3F)CC2)o1 | inactive
O=C(O)C1CSC(C(=O)O)N1 (stereo not given) | inactive
COc1cc(C(=O)NC(c2ccccc2Cl)c2cc(Cl)c3cccnc3c2O)cc(OC)c1OC (stereo not given) | inactive
COc1ccc(C(=O)NC(c2ccccc2Cl)c2cc(Cl)c3cccnc3c2O)cc1 (stereo not given) | inactive
O=C1C(c2[nH]c3ccc(S(=O)(=O)O)cc3c2O)=Nc2ccc(S(=O)(=O)O)cc21 | inactive
CCc1ccccc1OC[C@@H](O)CN[C@H]1CCCc2ccccc21 | inactive
COc1ccc(C(=O)Nc2ccc3oc(-c4ccc(OC)cc4)nc3c2)cc1 | inactive
COc1ccc(CNC(=O)Nc2ccc3c(c2)N(C)C(=O)c2ccccc2S3)cc1OC | inactive
Cc1ccc(-c2nnc(Nc3ccccc3)c3ccccc23)cc1S(=O)(=O)NCc1nc2ccccc2[nH]1 | inactive
Cc1cc(OCCCS(C)(=O)=O)cc(C)c1-c1cccc(COc2ccc3c(c2)OCC3CC(=O)O)c1 (stereo not given) | inactive
COc1cc(Cc2cnc(N)nc2N)c(C(C)C)cc1OC | inactive
C[N+]1(CCCCC[N+]2(C)CCCC2)CCCC1 | inactive
CC1=CC(O)=NS(=O)(=O)O1 | inactive
CC(C)c1cccc2c(-c3ccccc3)cc(-c3ccc(-c4ccc(C(=O)O)cc4)[nH]3)nc12 | inactive
CN(C)CCOC(c1ccc(Cl)cc1)c1ccccn1 (stereo not given) | inactive
O=C(O)c1cccc(-c2ccc(-c3cn(C(=O)N4CCCCC4Cc4ccccc4)nn3)cc2)c1 (stereo not given) | inactive
CCCCCCCCCCCCCCCCNc1ccc(C(=O)O)cc1 | inactive
